Laboratory results: PubChem BioAssay AID977630 (Broad Institute, 2014)
Fewer than 10 of roughly 1,600 compounds were called active. Another 48% or so got no clear call; they are omitted.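 Rule for the calls: active = Normal-ribosome green reporter loss at least double humanized-ribosome red reporter loss, with overall culture growth inhibition under a set limit; inconclusive = no clear call, values can overlap the other calls; inactive = the rest.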 These entries were drawn from the full list. Entries with a potency or affinity are not part of this list.

Assay: E. coli growth inhibition, wild-type GFP versus H38 humanized RFP strain – H38 mutant RFP vs wild-type GFP, cherry-pick, dose response (AID 977630)
Conditions: mixed culture, 24 h; series mostly up to 50 µM; activity change, negative = inhibition: at the top concentration

Activity change, negative = inhibition, inactive:
COCC#Cc1ccc2c(c1)O[C@@H](CN(C)S(=O)(=O)c1cccc(F)c1)[C@@H](C)CN([C@H](C)CO)S2(=O)=O -17.1, O=C(CSCc1cnn(-c2ccccc2)c1-n1cccc1)NCc1cccnc1 4.83, CCOC(=O)C1NN=C(C(=O)c2ccccc2)C1c1ccc(OC)cc1 (stereo unspecified) -0.226, CN1CCN(C(=O)c2cc3nc(-c4ccco4)cc(C(F)(F)F)n3n2)CC1 4.79, Cc1cccc(CN2C(=O)c3ccccc3Sc3ccc(C(=O)NCCN4CCOCC4)cc32)c1 -9.56, S=c1nc(-c2cccc(Br)c2)[nH][nH]1 -17, O=C(Cc1ccc(Br)cc1)Nc1cccc(-c2cn3c(n2)SCC3)c1 -13.7, Cc1cc(SCC(=O)c2cccs2)n2nc(C)c(-c3ccc(Cl)cc3)c2n1 -3.99, CC(C)[C@@H]1CC[C@@H](C)C[C@H]1O 44.4, COc1ccc(-c2cc(C(=O)O)nc3ccc4ccccc4c23)cc1OC -15.7, COc1ccc(C(=O)COc2ccc(F)cc2)c(O)c1 3.67, O=C(O)CC1(CC(=O)Nc2ccc3sccc3c2)CCCCC1 -2.25, CCOC(=O)C(CC)Sc1cc(C)nc2ccc(OC)cc12 (stereo unspecified) -17.8, O=C(NC1CCCCC1)C(c1cccc2ccccc12)n1c(=O)c(-c2ccco2)nc2ccccc21 (stereo unspecified) -2.93, COc1cc(CC(=O)Nc2nc(C)cs2)cc(OC)c1OC -5.62, Cc1cc(NC(=O)c2sc(Nc3ccc(F)c(Cl)c3)nc2N)no1 9.52, COc1cc(OC)cc(-c2nc3ccccc3c(=O)n2OC(=O)c2ccc(C)c(C)c2)c1 10.3, Cn1ccc2cc(-c3ccc4ncnc(NCc5cccs5)c4c3)ccc21 -14.3, Fc1ccccc1C1CCN(Cc2nc(CC3CC3)no2)C1 (stereo unspecified) 0.528, O=C(COc1ccc(Br)cc1)Nc1ccc(C(=O)Nc2ccccc2C(=O)O)cc1 -23.1, C#CCOc1nc(Nc2cccc([N+](=O)[O-])c2)nc(OCC#C)n1 -4.34, OC(COc1ccc(Cl)cc1)CN1CCN(c2ccccn2)CC1 (stereo unspecified) -7.68, Cc1nn(-c2ccc(N3CCCCC3)nn2)c(C)c1CCC(=O)Nc1ccc(F)cc1 15.2, COc1cc2c(cc1OC)C1(C)N(CC2)C(C(C)=O)=NN1c1ccc(Cl)cc1 (stereo unspecified) -11.9, O=C(Nc1ccc(C(F)(F)F)cc1)C1CCN(c2cnccn2)CC1 -7.16, Cc1nn(CC(=O)OCCOc2ccc(Br)cc2)c(C)c1[N+](=O)[O-] -13.8, NS(=O)(=O)c1cccc(NC(=O)COc2ncnc3c2cnn3-c2ccccc2)c1 11.2, c1ccc2c(c1)Nc1cc3ccccc3cc1S2 14.4, CC(C)OC(=O)c1sc2nc(-c3ccccc3)ccc2c1N 6.79, COc1ccc(C2CC(c3ccc(Br)cc3)=NN2C(=O)CN2CCCC2)cc1 (stereo unspecified) -0.841, COc1ccc(CNC(=O)c2nc(S(=O)(=O)Cc3ccccc3)ncc2Cl)cc1 3.47, CCc1nc2ccccc2c(C(=O)OCC(=O)NC(=O)c2cccn2C)c1C 0.218, O=C(Nc1ccccc1N1CCOCC1)C1CCCCN1S(=O)(=O)c1ccccc1 (stereo unspecified) -15.6, CCOc1ccc(NC(=O)CCc2nnc3ccc(N4CCC(C)CC4)nn23)cc1 5.84, Cc1cc(C)cc(NS(=O)(=O)c2c(C(=O)N3CCCCCC3)c(C)n(C)c2C)c1 -5.32, COc1ccc(CN(C)C(=O)c2cc(-c3ccc(OC)c(OC)c3)nc3ccccc23)c(OC)c1 -3.82, CC1(C(=O)NS(=O)(=O)c2cccc(F)c2)CCN1C(=O)C1(c2ccc(Cl)cc2)CCC1 (stereo unspecified) -2.51, CC(C)(C)NC(=O)C(c1ccncc1)N(Cc1ccc(F)cc1)C(=O)c1ccc(-c2ccccc2)[nH]1 (stereo unspecified) 7.88, Cc1ccc(C(=O)C2Oc3ccccc3C3CC(c4ccc(C)cc4)=NN23)cc1 (stereo unspecified) 9.36, Cc1nc(N2CCC(C)CC2)c(C#N)c(C)c1[N+](=O)[O-] -13.2, Cc1cc(NC(=O)CCN2C(=O)C3C4C=CC(C4)C3C2=O)ccc1Br (stereo unspecified) -16.8, CCOc1ccc2[nH]c3c(NCCN(C)C)ncnc3c2c1 -14.5, Cc1ccc(S(=O)(=O)N(C(=O)c2ccncc2)c2ccc(OC(=O)c3ccncc3)cc2)c(C)c1 -4.92, COc1ccc(C(NC(=O)C2CCN(CCOc3ccc(Cl)cc3Cl)CC2)c2ccccc2C)cn1 (stereo unspecified) -11.5, COc1cccc(-c2ccc(NC(=O)C3CCCN(Cc4cnn(C(C)C)c4)C3)cc2)c1 (stereo unspecified) -10.3, Cc1cccc(NC(=O)c2c(C)nn(-c3ccccc3)c2Cl)c1 -12.1, CC(C)Oc1cccc(C(=O)C2CCCN(C(=O)c3cc(C(F)(F)F)[nH]n3)C2)c1 (stereo unspecified) -16.1, Cc1ccccc1-c1nc(CS(=O)(=O)CC(=O)N2CCCCC2)c(C)o1 -7.64, COc1cccc(NC(=O)C(c2ccccc2)N2CCN(c3ccccn3)CC2)c1 (stereo unspecified) 0.522, COC(=O)c1ccc2nc(-c3ccc(F)cc3)c(Cc3cccc(F)c3)n2c1 8.32, COc1ccc(-c2nn(-c3ccccc3C)cc2CNCc2cccnc2)cc1F 0.878, CC1CCc2c(sc3ncn4c(SCC(=O)NCc5ccco5)nnc4c23)C1 (stereo unspecified) 0.062, CC1CN(CC(=O)Nc2nc3ccccc3s2)CC(C)O1 (stereo unspecified) 9.37, O=S(=O)(Nc1ccccc1N1CCCCC1)c1cccs1 -10.8, Cc1ccn2cc(-c3cccc(NC(=O)c4cccs4)c3)nc2c1 -0.986, O=S(=O)(Cc1ccc(Cl)cc1)N1CCN(Cc2ccc3c(c2)OCO3)CC1 33, Cc1cccc(NS(=O)(=O)c2cc3c(cc2C)NC(=O)CO3)c1 2.86, O=C(CSCc1c(Cl)cccc1Cl)NCc1ccccn1 -3.03, Cc1cccc(N2CCN(Cc3nc(-c4ccc(F)cc4F)oc3C)CC2)n1 -12.6, CCNc1nc(N)c(C(=O)C23CC4CC(CC(C4)C2)C3)s1 -3.15, CNC(=O)c1sc(-c2ccccn2)nc1C 43.1, Cc1cc(C)c(OCCN(C)Cc2ccccc2)c(Br)c1 -6.16, O=C(Nc1cc(S(=O)(=O)N2CCCCC2)ccc1N1CCCCC1)C1CC1 -2.36, CCCCNC(=O)c1c(N)[nH]c(C(=O)c2ccccc2)c1-c1ccccn1 -9.15, Cc1nn(S(=O)(=O)c2ccc(Cl)cc2)c(C)c1Sc1ccc([N+](=O)[O-])cc1 2.54, Cc1cccc(NC(=O)c2sc3nc(-c4ccccc4)cn3c2C)n1 -13.7, COC(=O)c1ccc(CSc2nc3ccccc3s2)o1 1.79, COc1ccccc1-c1noc2ncnc(Nc3ccccc3C)c12 -1.41, O=C(c1cccs1)c1c[nH]cc1-c1ccccc1 -0.904, Cc1ccc(CSCC(=O)Nc2ccccc2F)cc1 -11.7, COc1ccc(NC(=O)c2ccc(COc3ccccc3Br)o2)c(OC)c1 -8.05, CCc1nnc(NC(=O)CSc2ncc(-c3ccccc3)[nH]2)s1 7.1, COc1cccc(NC(=O)C2CCC(CNS(=O)(=O)c3cccc4cccnc34)CC2)c1 (stereo unspecified) -8.77, CCOC(=O)c1sc(Nc2cccc(Cl)c2)nc1C 5.47, Cn1c(=O)n(C)c2cc([N+](=O)[O-])c(N3CCN(C(=O)c4cccc(F)c4)CC3)cc21 -2.34, Brc1ccc(-c2nc3c4ccccc4ccn3c2Cc2ccccc2)cc1 5.21, CCN(CC)CC(=O)Nc1sc2c(c1C(=O)c1ccccc1OC)CCC2 -11.9, O=S(=O)(Cc1ccco1)Cc1nc(-c2ccc(Cl)cc2)cs1 -12, Cc1ccccc1NS(=O)(=O)c1cc(C(=O)NCCC2=CCCCC2)ccc1C -6.86, Cc1c(CCOC(=O)C23CC4CC(CC(C4)C2)C3)sc[n+]1Cc1ccccc1 -16.3, O=C(CSc1nnc(-c2ccccc2F)n1C1CC1)Nc1cccnc1Cl -0.733, CSc1ccc(CN(C)CC(=O)NC(C)c2ccccc2)cc1 (stereo unspecified) -9.26, COc1cc[n+]([O-])cc1[N+](=O)[O-] 5.53, COc1ccc(OC2C(=O)N(Cc3ccc4c(c3)OCO4)C2c2sccc2C)cc1 (stereo unspecified) -11.6, COc1ccc(C(=O)C[n+]2ccc3c(c2)nc(-c2cc(OC)c(OC)cc2OC)n3C)cc1 -22.4, c1coc(CSc2ncnc3c2oc2ccccc23)c1 1.36, COc1cccc(SCC(=O)N2CCN(c3ccccc3)CC2)c1 2, COc1ccc(C(=O)CSc2nc3ccccc3n2CC(=O)c2ccccc2)cc1 -11.1, O=C(Nc1cscc1S(=O)(=O)c1ccccc1)c1ccccc1Cl -10.9, CC1Cc2ccccc2N1C(=O)CN1C(=O)NC(C)(CCc2ccccc2)C1=O (stereo unspecified) -12.9, O=C(COC(=O)c1ccc(O)cc1)Nc1ccccc1 -6.04, O=S(=O)(NC1c2cccc3cccc(c23)C1Sc1ncccn1)c1ccccc1 (stereo unspecified) -20, O=[N+]([O-])c1ccc(/C=C/c2ccc3cccc([N+](=O)[O-])c3n2)cc1 -3.36, Cc1cc(C(=O)Nc2ccc(Cl)cc2)c(C)n1Cc1cccs1 1.59, CCCCOc1ccc(-c2nnn(CCC(=O)N3CCOCC3)n2)cc1 -6.25, Cc1ccnc(NS(=O)(=O)c2ccc(NC(=O)c3ccc4c(c3)OCCO4)cc2)n1 -5.99, CN1N=C2c3ccccc3CCC2C1c1ccc(F)cc1 (stereo unspecified) -10.9, COc1ccc(-c2nc(NC(C)=O)sc2-c2ccccc2)cc1 -9.72, Nc1ccccc1Sc1c[nH]c2ccccc12 3.45, CCc1cccc(CC)c1NC(=O)Cn1c(-c2ccc(F)cc2)noc1=O 1.93, Cc1ccc(C)c(N2CCN(C(=O)CCS(=O)(=O)c3ccc4c(c3)oc(=O)n4C)CC2)c1 -13.2, CCOC(=O)c1cc2nc(-c3ccccc3)cc(C)n2n1 2.87, O=C(NCc1ccccc1)C1C(=O)Nc2ccccc2C(=O)N1c1ccc2c(c1)OCCO2 (stereo unspecified) -5.03, CSc1ccccc1NC(=O)CN(c1cccc(C)c1)S(C)(=O)=O 2, CC(OC(=O)COc1ccccc1)C(=O)NC1CCCC1 (stereo unspecified) -4.16, O=S(=O)(c1ccc(Cl)cc1)N1CCN=C1SCc1cccc(Cl)c1 -8.56
